From paper PMC11062922 (Nature Chemical Biology, 2023)
Where two headings read alike, the source gives them in different places.

Key:
[1] = system: PKN1; settings: read-out: apparent Kd, n = 1
[2] = system: PLK4; settings: read-out: apparent Kd, n = 1
[3] = compound concentrations:100 nM and 1000 nM (sheet 'Lestaurtinib' of Supplementary Table 1),run:Lestaurtinib_02364_R2,Plate:MR002
[4] = compound concentrations:100 nM and 1000 nM (sheet 'Lestaurtinib' of Supplementary Table 1),run:Lestaurtinib_02367_R1,Plate:MR003
[5] = compound concentrations:100 nM and 1000 nM (sheet 'Lestaurtinib' of Supplementary Table 1),run:Lestaurtinib_02367_R2,Plate:MR003
[6] = compound concentrations:100 nM and 1000 nM (sheet 'Lestaurtinib' of Supplementary Table 1),run:Lestaurtinib_02381_R1,Plate:MR004
[7] = compound concentrations:100 nM and 1000 nM (sheet 'Lestaurtinib' of Supplementary Table 1),run:Lestaurtinib_02381_R2,Plate:MR004
[8] = compound concentrations:100 nM and 1000 nM (sheet 'Lestaurtinib' of Supplementary Table 1),run:Lestaurtinib_02381_R3,Plate:MR004
[9] = compound concentrations:100 nM and 1000 nM (sheet 'Lestaurtinib' of Supplementary Table 1),run:Lestaurtinib_02407_R1,Plate:MR005

Lestaurtinib
potency estimated from few doses [1, 3]: 487 nM
potency estimated from few doses ([1]; compound concentrations:100 nM and 1000 nM (sheet 'Lestaurtinib' of Supplementary Table 1),run:Lestaurtinib_02364_R3,Plate:MR002): 408 nM
potency estimated from few doses [1, 4]: 440 nM
potency estimated from few doses [1, 5]: 488 nM
potency estimated from few doses [1, 6]: 350 nM
potency estimated from few doses [1, 7]: 390 nM
potency estimated from few doses [1, 8]: 242 nM
potency estimated from few doses [1, 9]: 519 nM
potency estimated from few doses ([1]; compound concentrations:100 nM and 1000 nM (sheet 'Lestaurtinib' of Supplementary Table 1),run:Lestaurtinib_02422_R1,Plate:MR006): 327 nM
potency estimated from few doses ([1]; compound concentrations:100 nM and 1000 nM (sheet 'Lestaurtinib' of Supplementary Table 1),run:Lestaurtinib_02422_R2,Plate:MR006): 52.5 nM
potency estimated from few doses ([1]; compound concentrations:100 nM and 1000 nM (sheet 'Lestaurtinib' of Supplementary Table 1),run:Lestaurtinib_02437_R1,Plate:MR007): 578 nM
potency estimated from few doses ([1]; compound concentrations:100 nM and 1000 nM (sheet 'Lestaurtinib' of Supplementary Table 1),run:Lestaurtinib_02437_R2,Plate:MR007): 490 nM
potency estimated from few doses ([1]; compound concentrations:100 nM and 1000 nM (sheet 'Lestaurtinib' of Supplementary Table 1),run:Lestaurtinib_02438_R1,Plate:MR008): 516 nM
potency estimated from few doses ([1]; compound concentrations:100 nM and 1000 nM (sheet 'Lestaurtinib' of Supplementary Table 1),run:Lestaurtinib_02438_R2,Plate:MR008): 520 nM
potency estimated from few doses ([1]; compound concentrations:100 nM and 1000 nM (sheet 'Lestaurtinib' of Supplementary Table 1),run:Lestaurtinib_02438_R3,Plate:MR008): 483 nM
potency estimated from few doses ([1]; compound concentrations:100 nM and 1000 nM (sheet 'Lestaurtinib' of Supplementary Table 1),run:Lestaurtinib_02443_R1,Plate:MR009): 429 nM
potency estimated from few doses ([1]; compound concentrations:100 nM and 1000 nM (sheet 'Lestaurtinib' of Supplementary Table 1),run:Lestaurtinib_02443_R2,Plate:MR009): 415 nM
potency estimated from few doses ([1]; compound concentrations:100 nM and 1000 nM (sheet 'Lestaurtinib' of Supplementary Table 1),run:Lestaurtinib_02443_R3,Plate:MR009): 397 nM
potency estimated from few doses ([1]; compound concentrations:100 nM and 1000 nM (sheet 'Lestaurtinib' of Supplementary Table 1),run:Lestaurtinib_02473_R1,Plate:MR010): 430 nM
potency estimated from few doses ([1]; compound concentrations:100 nM and 1000 nM (sheet 'Lestaurtinib' of Supplementary Table 1),run:Lestaurtinib_02473_R2,Plate:MR010): 385 nM
potency estimated from few doses ([1]; compound concentrations:100 nM and 1000 nM (sheet 'Lestaurtinib' of Supplementary Table 1),run:Lestaurtinib_02482_R1,Plate:MR011): 508 nM
potency estimated from few doses ([1]; compound concentrations:100 nM and 1000 nM (sheet 'Lestaurtinib' of Supplementary Table 1),run:Lestaurtinib_02482_R2,Plate:MR011): 460 nM
potency estimated from few doses ([1]; compound concentrations:100 nM and 1000 nM (sheet 'Lestaurtinib' of Supplementary Table 1),run:Lestaurtinib_02482_R3,Plate:MR011): 432 nM
potency estimated from few doses ([1]; compound concentrations:100 nM and 1000 nM (sheet 'Lestaurtinib' of Supplementary Table 1),run:Lestaurtinib_02487_R3,Plate:MR012): 500 nM
potency estimated from few doses ([1]; compound concentrations:100 nM and 1000 nM (sheet 'Lestaurtinib' of Supplementary Table 1),run:Lestaurtinib_02496_R1,Plate:MR013): 473 nM
potency estimated from few doses ([1]; compound concentrations:100 nM and 1000 nM (sheet 'Lestaurtinib' of Supplementary Table 1),run:Lestaurtinib_02496_R2,Plate:MR013): 455 nM
potency estimated from few doses ([1]; compound concentrations:100 nM and 1000 nM (sheet 'Lestaurtinib' of Supplementary Table 1),run:Lestaurtinib_02496_R3,Plate:MR013): 459 nM
potency estimated from few doses ([1]; compound concentrations:100 nM and 1000 nM (sheet 'Lestaurtinib' of Supplementary Table 1),run:Lestaurtinib_02566_R1,Plate:MR014): 512 nM
potency estimated from few doses ([1]; compound concentrations:100 nM and 1000 nM (sheet 'Lestaurtinib' of Supplementary Table 1),run:Lestaurtinib_02566_R3,Plate:MR014): 539 nM
potency estimated from few doses ([1]; compound concentrations:100 nM and 1000 nM (sheet 'Lestaurtinib' of Supplementary Table 1),run:Lestaurtinib_02572_R1,Plate:MR015): 628 nM
potency estimated from few doses ([1]; compound concentrations:100 nM and 1000 nM (sheet 'Lestaurtinib' of Supplementary Table 1),run:Lestaurtinib_02572_R2,Plate:MR015): 517 nM
potency estimated from few doses ([1]; compound concentrations:100 nM and 1000 nM (sheet 'Lestaurtinib' of Supplementary Table 1),run:Lestaurtinib_02572_R3,Plate:MR015): 559 nM
potency estimated from few doses ([1]; compound concentrations:100 nM and 1000 nM (sheet 'Lestaurtinib' of Supplementary Table 1),run:Lestaurtinib_02577_R2,Plate:MR016): 613 nM
potency estimated from few doses ([1]; compound concentrations:100 nM and 1000 nM (sheet 'Lestaurtinib' of Supplementary Table 1),run:Lestaurtinib_02577_R3,Plate:MR016): 470 nM
potency estimated from few doses ([1]; compound concentrations:100 nM and 1000 nM (sheet 'Lestaurtinib' of Supplementary Table 1),run:Lestaurtinib_02584_R1,Plate:MR017): 493 nM
potency estimated from few doses ([1]; compound concentrations:100 nM and 1000 nM (sheet 'Lestaurtinib' of Supplementary Table 1),run:Lestaurtinib_02584_R2,Plate:MR017): 437 nM
potency estimated from few doses ([1]; compound concentrations:100 nM and 1000 nM (sheet 'Lestaurtinib' of Supplementary Table 1),run:Lestaurtinib_02584_R3,Plate:MR017): 508 nM
potency estimated from few doses ([1]; compound concentrations:100 nM and 1000 nM (sheet 'Lestaurtinib' of Supplementary Table 1),run:Lestaurtinib_02601_R1,Plate:MR018): 580 nM
potency estimated from few doses ([1]; compound concentrations:100 nM and 1000 nM (sheet 'Lestaurtinib' of Supplementary Table 1),run:Lestaurtinib_02601_R2,Plate:MR018): 523 nM
potency estimated from few doses ([1]; compound concentrations:100 nM and 1000 nM (sheet 'Lestaurtinib' of Supplementary Table 1),run:Lestaurtinib_02601_R3,Plate:MR018): 615 nM
potency estimated from few doses ([1]; compound concentrations:100 nM and 1000 nM (sheet 'Lestaurtinib' of Supplementary Table 1),run:Lestaurtinib_02606_R3,Plate:MR019): 534 nM
potency estimated from few doses ([1]; compound concentrations:100 nM and 1000 nM (sheet 'Lestaurtinib' of Supplementary Table 1),run:Lestaurtinib_02624_R1,Plate:MR020): 496 nM
potency estimated from few doses ([1]; compound concentrations:100 nM and 1000 nM (sheet 'Lestaurtinib' of Supplementary Table 1),run:Lestaurtinib_02624_R2,Plate:MR020): 430 nM
potency estimated from few doses ([1]; compound concentrations:100 nM and 1000 nM (sheet 'Lestaurtinib' of Supplementary Table 1),run:Lestaurtinib_02624_R3,Plate:MR020): 513 nM
potency estimated from few doses ([1]; compound concentrations:100 nM and 1000 nM (sheet 'Lestaurtinib' of Supplementary Table 1),run:Lestaurtinib_02724_R1,Plate:MR021): 487 nM
potency estimated from few doses ([1]; compound concentrations:100 nM and 1000 nM (sheet 'Lestaurtinib' of Supplementary Table 1),run:Lestaurtinib_02724_R2,Plate:MR021): 386 nM
potency estimated from few doses ([1]; compound concentrations:100 nM and 1000 nM (sheet 'Lestaurtinib' of Supplementary Table 1),run:Lestaurtinib_02741_R3,Plate:MR023): 518 nM
potency estimated from few doses ([1]; compound concentrations:100 nM and 1000 nM (sheet 'Lestaurtinib' of Supplementary Table 1),run:Lestaurtinib_02748_R1,Plate:MR024): 418 nM
potency estimated from few doses ([1]; compound concentrations:100 nM and 1000 nM (sheet 'Lestaurtinib' of Supplementary Table 1),run:Lestaurtinib_02748_R2,Plate:MR024): 511 nM
potency estimated from few doses ([1]; compound concentrations:100 nM and 1000 nM (sheet 'Lestaurtinib' of Supplementary Table 1),run:Lestaurtinib_02748_R3,Plate:MR024): 440 nM
potency estimated from few doses ([1]; compound concentrations:100 nM and 1000 nM (sheet 'Lestaurtinib' of Supplementary Table 1),run:Lestaurtinib_02752_R1,Plate:MR025): 489 nM
potency estimated from few doses ([1]; compound concentrations:100 nM and 1000 nM (sheet 'Lestaurtinib' of Supplementary Table 1),run:Lestaurtinib_02752_R2,Plate:MR025): 414 nM
potency estimated from few doses ([1]; compound concentrations:100 nM and 1000 nM (sheet 'Lestaurtinib' of Supplementary Table 1),run:Lestaurtinib_02752_R3,Plate:MR025): 448 nM
potency estimated from few doses ([1]; compound concentrations:100 nM and 1000 nM (sheet 'Lestaurtinib' of Supplementary Table 1),run:Lestaurtinib_02765_R1,Plate:MR026): 524 nM
potency estimated from few doses ([1]; compound concentrations:100 nM and 1000 nM (sheet 'Lestaurtinib' of Supplementary Table 1),run:Lestaurtinib_02765_R3,Plate:MR026): 568 nM
potency estimated from few doses ([1]; compound concentrations:100 nM and 1000 nM (sheet 'Lestaurtinib' of Supplementary Table 1),run:Lestaurtinib_02766_R1,Plate:MR027): 532 nM
potency estimated from few doses ([1]; compound concentrations:100 nM and 1000 nM (sheet 'Lestaurtinib' of Supplementary Table 1),run:Lestaurtinib_02766_R2,Plate:MR027): 582 nM
potency estimated from few doses ([1]; compound concentrations:100 nM and 1000 nM (sheet 'Lestaurtinib' of Supplementary Table 1),run:Lestaurtinib_02766_R3,Plate:MR027): 483 nM
potency estimated from few doses ([1]; compound concentrations:100 nM and 1000 nM (sheet 'Lestaurtinib' of Supplementary Table 1),run:Lestaurtinib_02768_R1,Plate:MR028): 403 nM
potency estimated from few doses ([1]; compound concentrations:100 nM and 1000 nM (sheet 'Lestaurtinib' of Supplementary Table 1),run:Lestaurtinib_02768_R2,Plate:MR028): 488 nM
potency estimated from few doses ([1]; compound concentrations:100 nM and 1000 nM (sheet 'Lestaurtinib' of Supplementary Table 1),run:Lestaurtinib_02768_R3,Plate:MR028): 424 nM
potency estimated from few doses ([1]; compound concentrations:100 nM and 1000 nM (sheet 'Lestaurtinib' of Supplementary Table 1),run:Lestaurtinib_02795_R1,Plate:MR022): 453 nM
potency estimated from few doses ([1]; compound concentrations:100 nM and 1000 nM (sheet 'Lestaurtinib' of Supplementary Table 1),run:Lestaurtinib_02795_R2,Plate:MR022): 443 nM
potency estimated from few doses ([1]; compound concentrations:100 nM and 1000 nM (sheet 'Lestaurtinib' of Supplementary Table 1),run:Lestaurtinib_02795_R3,Plate:MR022): 422 nM
potency estimated from few doses ([1]; compound concentrations:100 nM and 1000 nM (sheet 'Lestaurtinib' of Supplementary Table 1),run:Lestaurtinib_02802_R1,Plate:MR029): 473 nM
potency estimated from few doses ([1]; compound concentrations:100 nM and 1000 nM (sheet 'Lestaurtinib' of Supplementary Table 1),run:Lestaurtinib_02802_R2,Plate:MR029): 433 nM
potency estimated from few doses ([1]; compound concentrations:100 nM and 1000 nM (sheet 'Lestaurtinib' of Supplementary Table 1),run:Lestaurtinib_02802_R3,Plate:MR029): 181 nM
potency estimated from few doses ([1]; compound concentrations:100 nM and 1000 nM (sheet 'Lestaurtinib' of Supplementary Table 1),run:Lestaurtinib_03172_R1,Plate:MR031): 435 nM
potency estimated from few doses ([1]; compound concentrations:100 nM and 1000 nM (sheet 'Lestaurtinib' of Supplementary Table 1),run:Lestaurtinib_03172_R3,Plate:MR031): 358 nM
potency estimated from few doses ([1]; compound concentrations:100 nM and 1000 nM (sheet 'Lestaurtinib' of Supplementary Table 1),run:Lestaurtinib_03252_R2,Plate:MR032): 94.9 nM
potency estimated from few doses ([1]; compound concentrations:100 nM and 1000 nM (sheet 'Lestaurtinib' of Supplementary Table 1),run:Lestaurtinib_03260_R1,Plate:MR033): 514 nM
potency estimated from few doses ([1]; compound concentrations:100 nM and 1000 nM (sheet 'Lestaurtinib' of Supplementary Table 1),run:Lestaurtinib_03260_R2,Plate:MR033): 559 nM
potency estimated from few doses ([1]; compound concentrations:100 nM and 1000 nM (sheet 'Lestaurtinib' of Supplementary Table 1),run:Lestaurtinib_03260_R3,Plate:MR033): 518 nM
potency estimated from few doses ([2]; compound concentrations:100 nM and 1000 nM (sheet 'Lestaurtinib' of Supplementary Table 1),run:Lestaurtinib_02339_R1,Plate:MR001): 80.5 nM
potency estimated from few doses ([2]; compound concentrations:100 nM and 1000 nM (sheet 'Lestaurtinib' of Supplementary Table 1),run:Lestaurtinib_02339_R2,Plate:MR001): 64.4 nM
potency estimated from few doses ([2]; compound concentrations:100 nM and 1000 nM (sheet 'Lestaurtinib' of Supplementary Table 1),run:Lestaurtinib_02339_R3,Plate:MR001): 51.7 nM
potency estimated from few doses [2, 3]: 202 nM
potency estimated from few doses [2, 4]: 62.3 nM
potency estimated from few doses [2, 5]: 75.5 nM
potency estimated from few doses [2, 6]: 71 nM
potency estimated from few doses [2, 7]: 73.6 nM
potency estimated from few doses [2, 8]: 93.7 nM
potency estimated from few doses [2, 9]: 45.6 nM
potency estimated from few doses ([2]; compound concentrations:100 nM and 1000 nM (sheet 'Lestaurtinib' of Supplementary Table 1),run:Lestaurtinib_02407_R2,Plate:MR005): 39.3 nM
potency estimated from few doses ([2]; compound concentrations:100 nM and 1000 nM (sheet 'Lestaurtinib' of Supplementary Table 1),run:Lestaurtinib_02407_R3,Plate:MR005): 47.3 nM
